Test results reported in PubChem BioAssay AID1359 (The Scripps Research Institute Molecular Screening Center, 2008).
In all, about 220,000 compounds went through this assay and about 970 (0.44%) were called active. The list comes from a sample in which actives are over-represented; it also holds similar structures and randomly drawn compounds. A number with no mark means an inactive call. No stated cut-off is given here; in the data, active means activation above about 27%; inactive means the rest.

The compounds below were run against Neuropeptide Y receptor type 2 (Homo sapiens) (UniProt P49146) (assay: NPY-Y2 potentiators or agonists, primary screen, cell-based (AID 1359;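 further: cells stimulated with NPY near EC25 plus isoproterenol at EC100; 0% = vehicle plus submaximal agonist and 100% = vehicle plus saturating agonist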)). Settings: cells expressing NPY-Y2, potentiator/agonist read-out; at 3.6 µM; hits give high values.
Sequence of Neuropeptide Y receptor type 2 (Homo sapiens) (P49146 whole entry, looked up): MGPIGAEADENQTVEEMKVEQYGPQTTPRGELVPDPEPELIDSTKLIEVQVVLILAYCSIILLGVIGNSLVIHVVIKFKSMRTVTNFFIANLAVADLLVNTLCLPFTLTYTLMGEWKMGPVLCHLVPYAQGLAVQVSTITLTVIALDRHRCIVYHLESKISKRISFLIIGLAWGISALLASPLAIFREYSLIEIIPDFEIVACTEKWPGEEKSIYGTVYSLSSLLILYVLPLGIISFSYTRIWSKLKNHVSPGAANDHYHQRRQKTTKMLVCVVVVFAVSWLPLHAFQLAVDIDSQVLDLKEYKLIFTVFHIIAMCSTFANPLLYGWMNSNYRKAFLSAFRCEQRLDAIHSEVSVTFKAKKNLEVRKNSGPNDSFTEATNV
In the case of `CC(CO)NCC12CC3CC(CC(C3)C1)C2` (stereo not given), the activation is reported as 2.65%.
`O=C(CSc1ncnc2scc(-c3ccccc3)c12)NCc1ccc2c(c1)OCO2` gave an activation of -18.5%.
Work on `CCCCNC(=S)N/N=C1\CCCCc2ccccc21` yielded an activation of 2.42%.
`O=[N+]([O-])c1cccc(C2=NCCS2)c1` showed an activation of 5.16%.
For `CN(C)c1ccc(CNC23CN4CN(CN(C4)C2)C3)cc1`, the activation was 8.96%.
For `COC(=O)c1ccc(NC(=O)c2ccccc2NS(=O)(=O)c2ccccc2)cc1`, the activation was 34.4% (active).
Compound `CCOC(=O)C1=C(N)N2C(=O)C(C)SC2=C(C(=O)OCC)C1c1cc(OC)c(OC)c(OC)c1` (stereo not given) has an activation of -1.02%.
With `CC(=O)c1c(-c2ccccc2)c2ccccc2[nH]c1=O` the activation was 6.99%.
`C1CC1Cc1noc(CN2CCN(CC3CC3)CC2)n1` was tested, and the activation was -4.58%.
Compound `CCN(C(=O)COC(=O)c1cc(S(=O)(=O)N2CCc3ccccc32)ccc1OC)C1CCS(=O)(=O)C1` (stereo not given) has an activation of -3.32%.
Work on `NC(=O)c1ccc(N2CCOCC2)nc1` yielded an activation of -10.3%.
`O=C(c1ccc(F)cc1)n1c(=S)nc2ccccn21` showed an activation of 3.79%.
For `CC(C)(C)CC(C)(C)NCC(O)COCCOc1ccc(Br)cc1` (stereo not given), the activation was -6.14%.
With `O=C(NCc1ccccc1)c1ccc(S(=O)(=O)Nc2cccc(C(F)(F)F)c2)cc1` the activation was 47.4% (active).
`O=C1CC(Sc2ncn[nH]2)C(=O)N1c1ccccc1` (stereo not given) gave an activation of -10.2%.
Work on `C/C(=N\NC(=O)C(N)=O)c1ccc2c(c1)OCCO2` yielded an activation of -7.65%.
For `COc1ccc2nc(NC(=O)c3ccc(Br)s3)sc2c1`, the activation was 11.8%.
In the case of `O=C1c2ccccc2C(=O)c2c1cccc2N1CCN(Cc2ccccc2)CC1`, the activation is reported as 48.8% (active).
`CCN(C(=O)COc1cccnc1[N+](=O)[O-])C1CCS(=O)(=O)C1` (stereo not given) gave an activation of -0.31%.
`Oc1c(Cl)cc(Cl)c(Cl)c1Cc1c(O)c(Cl)cc(Cl)c1Cl` was tested, and the activation was 56.1% (active).
With `C=Cn1c(C(=O)O)ccc1-c1ccc(OC)cc1` the activation was -9.57%.
`CSc1nnc(SCc2nc3sc(C(=O)O)c(C)c3c(=O)[nH]2)s1` gave an activation of 1.67%.
Work on `Cc1nn(CCOc2ccc(Br)cc2)c(C)c1[N+](=O)[O-]` yielded an activation of 14.5%.
In the case of `O=C(NC1C2CC3CC(C2)CC1C3)c1ccc(N2CCNCC2)c([N+](=O)[O-])c1` (stereo not given), the activation is reported as 29.4%.
For `CCOc1ccc(S(=O)(=O)N(CC(=O)NCC(F)(F)F)Cc2ccco2)cc1`, the activation was -4.11%.
Compound `Cc1cccc(OCC(O)CN2CCN(CCN3C(=O)c4cccc5cccc(c45)C3=O)CC2)c1C` (stereo not given) has an activation of 30.4%.
Compound `OC(c1ccccc1)c1nccn1Cc1ccccc1` (stereo not given) has an activation of 3.61%.
For `OCCNCc1cccc(OCc2ccccc2Cl)c1`, the activation was -2.33%.
Work on `O=C(Nc1ccc(N2CCOCC2)nc1)c1c(F)cccc1F` yielded an activation of -10.2%.
Work on `Cc1ccccc1C(CC(=O)c1cccs1)C(C#N)C#N` (stereo not given) yielded an activation of 4.09%.
For `NC(=O)C1(N2CCCCC2)CCN(C(=O)c2ccc(C#Cc3ccccc3)o2)CC1`, the activation was 66.2% (active).
Work on `CC(=O)Nc1ccccc1OC(C)C(=O)N1CCC(C)CC1` (stereo not given) yielded an activation of -7.73%.
`Cc1cccc(NC(=O)CN2C(=O)CNC2=O)c1` showed an activation of -5.86%.
With `CN(C)CCCN(C(=O)COc1ccccc1)c1nc2c(Cl)cccc2s1` the activation was -2.96%.
`COC(=O)CSc1nc2c(c(C3CC=CCC3)c1C#N)CCC2` (stereo not given) showed an activation of -6.44%.
With `CSc1ccc(NC(=O)/C=C/C(=O)O)cc1` the activation was -0.23%.
`CCOC(=O)N1CCN(C(=O)Cn2cnc3ccccc3c2=O)CC1` showed an activation of 2.69%.
`CC1(C)CC(=O)C(N=Nc2c(F)cccc2F)=C(O)C1` gave an activation of 19.3%.
`Cc1ccc(S(=O)(=O)N2CCN(C(=O)COC(=O)c3c(C)noc3C)CC2)c(C)c1` was tested, and the activation was -1.02%.
For `c1cnc(NC2C3CC4CC(C3)CC2C4)nc1` (stereo not given), the activation was 2.83%.
`COc1ccccc1N1CCN(C(=O)CSc2ncnc3c2cnn3-c2ccc(C)c(C)c2)CC1` was tested, and the activation was -4.38%.
With `COc1cc(NC(=O)c2ccccc2NS(=O)(=O)c2ccc(Cl)s2)cc(OC)c1` the activation was 44% (active).
`OC(COCc1ccco1)CN1CCN(c2ccccc2)CC1` (stereo not given) gave an activation of -8.6%.
`O=C(Cn1cnc2ccccc2c1=O)NCC1COc2ccccc2O1` (stereo not given) was tested, and the activation was 4.37%.
`C=CCSc1nnc(NC(=O)c2ccc(NC(C)=O)cc2)s1` showed an activation of -3.89%.
In the case of `CC(C)(C)OC(=O)N/N=C/c1ccc(C(=O)O)cc1`, the activation is reported as 10%.
`CCNS(=O)(=O)c1ccc(NC(=O)Nc2cccc(C(F)(F)F)c2)cc1` showed an activation of 24.5%.
With `CC(Nc1ccccc1)c1cccnc1` (stereo not given) the activation was 40.2% (active).
In the case of `Cc1cccc(C)c1NC(=O)C(c1ccccc1)N1CC(=O)Nc2ccccc21` (stereo not given), the activation is reported as -1.44%.
`O=C1CCCC(O)=C1N=Nc1ccc(S(=O)(=O)N2CCOCC2)cc1` showed an activation of 4.38%.
Compound `O=C(Nc1cccc(-c2nc3ccccc3[nH]2)c1)c1ccc(C(=O)Nc2cccc(-c3nc4ccccc4[nH]3)c2)cc1` has an activation of 0.29%.
`Cc1cc(C)cc(OCC(=O)NCc2cc(C)nc3ccccc23)c1` was tested, and the activation was -3.92%.
With `COCCCNC(NC(=O)c1ccc(C)cc1)C(Cl)(Cl)Cl` (stereo not given) the activation was 15.8%.
Compound `CCOC(=O)c1c(C)nc2c(c1C)c(=O)oc1ccccc12` has an activation of -26.5%.
`Cc1nccn1CC(=O)N/N=C/c1ccc(O)c(O)c1` was tested, and the activation was -13.1%.
With `CC(=O)C1C(c2ccc(Cl)cc2)NC(=O)NC1(O)C(F)(F)F` (stereo not given) the activation was -6.52%.
In the case of `C/C(=C\c1ccco1)CN1CCC(N2CCC(C(=O)N3CCOCC3)CC2)CC1`, the activation is reported as -15.1%.
For `Oc1ccc(/C=N/Nc2ccc(C(F)(F)F)cn2)cc1O`, the activation was 28.2% (active).
`Cc1ccc(CCNC(=O)C2CCN(S(=O)(=O)N3CCCC3)CC2)cc1` was tested, and the activation was 104% (active).
`COc1ccc(N2C(=O)C(CC(=O)Nc3ccc(F)cc3)N(CCc3cccs3)C2=O)cc1` (stereo not given) was tested, and the activation was 4.57%.
